In PubChem BioAssay AID811 (The Scripps Research Institute Molecular Screening Center, 2007) one finds inhibition data, which are given here for 101 compounds.

Screen size: about 16,000 compounds; about 10 (0.06%) were called active. No stated cut-off is given here; in the data, active means inhibition above about 45%; inactive means the rest. Only a selection was taken, and actives are over-represented in it overall.

Sequence of Toll-like receptor 4 (Homo sapiens) (O00206 whole entry, looked up): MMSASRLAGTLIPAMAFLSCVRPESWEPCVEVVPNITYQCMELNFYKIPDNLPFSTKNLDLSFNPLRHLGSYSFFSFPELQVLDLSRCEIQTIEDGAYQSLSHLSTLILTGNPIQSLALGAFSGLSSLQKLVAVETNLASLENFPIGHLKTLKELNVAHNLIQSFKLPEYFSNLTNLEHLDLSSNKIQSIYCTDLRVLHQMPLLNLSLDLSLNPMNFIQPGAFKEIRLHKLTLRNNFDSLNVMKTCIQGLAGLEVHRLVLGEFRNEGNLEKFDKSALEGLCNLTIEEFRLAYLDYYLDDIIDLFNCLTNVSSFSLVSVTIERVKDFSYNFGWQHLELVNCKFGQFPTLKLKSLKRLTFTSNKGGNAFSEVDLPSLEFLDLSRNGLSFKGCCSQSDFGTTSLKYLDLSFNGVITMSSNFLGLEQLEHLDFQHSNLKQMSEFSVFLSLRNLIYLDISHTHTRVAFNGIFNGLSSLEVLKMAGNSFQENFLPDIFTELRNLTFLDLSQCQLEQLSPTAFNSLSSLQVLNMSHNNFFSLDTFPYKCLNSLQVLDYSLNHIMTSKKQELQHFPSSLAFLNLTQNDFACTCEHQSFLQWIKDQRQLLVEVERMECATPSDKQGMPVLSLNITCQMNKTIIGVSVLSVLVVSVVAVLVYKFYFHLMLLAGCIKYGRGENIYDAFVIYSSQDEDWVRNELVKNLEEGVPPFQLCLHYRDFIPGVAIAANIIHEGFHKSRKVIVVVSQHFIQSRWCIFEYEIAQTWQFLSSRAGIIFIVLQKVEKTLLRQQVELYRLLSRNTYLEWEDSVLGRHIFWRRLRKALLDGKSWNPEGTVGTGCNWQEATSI

This assay concerns the target Toll-like receptor 4 (Homo sapiens) (UniProt O00206). Nature of the assay: blocks binding of human TLR4 to MyD88 (AID 811). The note with it: Cell-based TLR4-MyD88 binding inhibition assay; at 10 µM; stronger effect = higher value.
Consider `CCCN(CCC)S(=O)(=O)c1ccc(C(=O)NNC(=O)c2cc(OC)c(OC)c(OC)c2)cc1`, for which the inhibition (as a rule, the change of the read-out against control, counted positive when it falls) was -4.25% (inactive). For `CC(=O)OCC(=O)[C@@]1(O)[C@H](C)CC2C3CCC4=CC(=O)C=CC4(C)C3=CCC21C` (stereo partly specified), the inhibition was -5.02% (inactive). For `CCOc1cc(-c2cccs2)nc(N)n1`, the inhibition is 1.81% (inactive).

With `NC(=NC(=O)CCn1c(=O)oc2ccccc21)c1cc(Cl)cc(Cl)c1`, the inhibition was -2.8% (inactive).

`O=C(O)c1ccccc1/C=N/Nc1cc(Cl)ccc1Cl`: the inhibition was -2.5% (inactive).

For `Cc1nn(C)c(C)c1Sc1nccc(-c2cccnc2)n1`, the inhibition is -8.01% (inactive). Under `CCOC(=O)Cc1nnc(-c2ccc(Cl)cc2)o1` stands -0.7% (inactive); under `COC(OC)c1ccnc(SCC(=O)Nc2ccc(C(C)C)cc2)n1`, -8.52% (inactive).

For `O=S(=O)(CCN1CCC(C(F)(F)F)CC1)c1ccccc1`, the inhibition is -7.12% (inactive).

Regarding `O=C1C2C3C=CC(O3)C2C(=O)N1OCc1ccc(OC(F)(F)F)cc1` (stereo unspecified), the inhibition was 4.1% (inactive). With `NC(=O)c1cccc2c1OCCO2`, the inhibition was 10.1% (inactive).

Take `Cc1onc(-c2ccccc2)c1CNS(=O)(=O)c1ccc(-c2ccccn2)s1`: the inhibition is -0.5% (inactive).

As for `Cc1nnsc1C(=O)N/N=C/c1ccccc1Cl`, the inhibition was -4.11% (inactive).

For the compound `O=C(NNC(=S)Nc1ccccc1Cl)c1ccc(OC(F)(F)F)cc1`, the inhibition is 6.01% (inactive).

For the compound `Cc1nc(C(=O)NNC(=S)Nc2ccccc2C(F)(F)F)cs1`, the inhibition was -3.73% (inactive). Under `N#CC(c1cc2ccccc2cn1)c1ccc2c(c1[N+](=O)[O-])C(=O)c1ccccc1C2=O` (stereo unspecified) stands 8.07% (inactive); under `CC(C)(C)C(=O)NNC(=O)c1ccc(Oc2ccc(C3SCCS3)cc2)o1`, -1.82% (inactive); under `COc1cccc(OCc2ccccc2)c1C#N`, -5% (inactive). Under `CC(=O)c1nnc2cc(C)nn2c1C` stands 3.88% (inactive). For the compound `COC(C)(OC)c1ccc(C#N)c(=S)[nH]1`, the inhibition is -5.59% (inactive). With `CSc1sc(C(N)=O)cc1C#N` the figure was -2.28% (inactive).

Take `Cc1ccc(C(=O)N2CCN(c3cccc4[nH]ccc34)CC2)cc1`: the inhibition was -3.77% (inactive).

For `O=C(/C=C/c1cccc2ccccc12)N1CCCCC1`, the inhibition was 2.1% (inactive). With `NS(=O)(=O)c1cccc(NC(=O)c2ccccc2)c1`, the inhibition is 2.32% (inactive). Under `O=C(O)c1cnc(NCc2ccccc2)s1` stands -1.62% (inactive); under `O=C(Oc1ccccc1N1CCCCC1)c1sc2ccccc2c1Cl`, 4.69% (inactive); under `FC(F)(F)c1cccc(NC(=S)NNc2nccc(C(F)(F)F)n2)c1`, 14.4% (inactive). With `Cn1cccc1-c1n[nH]c(=S)n1-c1ccc(Cl)cc1Cl`, the inhibition is 9.51% (inactive). As for `FC(F)(F)c1csc(N/N=C/c2ccccc2Cl)n1`, the inhibition was -1.14% (inactive). For `O=c1cc(-c2ccccc2)sc2ccc(Cl)cc12`, the inhibition is 5.03% (inactive). Under `CC(C)S(=O)(=O)/C(C#N)=C/NN1CCOCC1` stands -3.92% (inactive).

`NC(=O)c1ccccc1OCCOc1ccccc1C(N)=O`: the inhibition was -25.3% (inactive). Regarding `O=[N+]([O-])c1ccc2c(c1)CCN2S(=O)(=O)c1ccccc1`, the inhibition was -5.05% (inactive).

`CCOC(=O)c1cnc2c(S(=O)(=O)C(C)C)csc2c1Sc1cccc(Cl)c1`: the inhibition was -1.87% (inactive). With `N#CCCN(CCc1ccccn1)S(=O)(=O)c1ccc2c(c1)CCO2` the figure was 3.85% (inactive). For the compound `CCN(CCN1C(=O)CCC1=O)c1cccc(NC(C)=O)c1`, the inhibition was -4.21% (inactive).

Turning to `Cc1nc(C(F)(F)F)ccc1C(=O)NC1CCCc2ccccc21` (stereo unspecified), the inhibition is 0.52% (inactive). Regarding `CC1(C)CC(=O)C=C(N2CCOCC2)C1`, the inhibition was -0.03% (inactive).

For the compound `CC(C)(C)c1ccc(C(=O)CC(N)=O)cc1`, the inhibition is -4.12% (inactive).

As to `C/C(=N\NC(N)=S)c1csc(-c2ccccc2)n1`, the inhibition is -3.92% (inactive). With `CN(C)c1cc(-c2cc(Cl)sc2Cl)oc(=O)c1Cl` the figure was -4.82% (inactive); with `O=C(NC(=O)c1ccno1)Nc1ccccc1Cl`, -1.38% (inactive); with `O=C(O)CC1(CC(=O)NCc2ccco2)CCCCC1`, -10.3% (inactive). On to `OCCNC(=S)Nc1ccccc1-c1ccccc1`, for which the inhibition was 6.35% (inactive).

On to `CC1(C)CC(=O)c2c(NCc3ccco3)sc(C#N)c2C1`, for which the inhibition was 8.27% (inactive). With `N#Cc1nccnc1N1CCN(c2ccccc2)CC1`, the inhibition is 10.5% (inactive). Take `Cc1cc2nsnc2cc1Cl`: the inhibition is 0.39% (inactive). For the compound `COC(=O)c1cnc(Oc2ccc(N)cc2)cc1C(F)(F)F`, the inhibition was -9.53% (inactive). With `COC(=O)CCN1CCc2cc(N=Nc3ccc(C(F)(F)F)cc3)ccc21` the figure was 3.28% (inactive); with `CNC(=O)c1ccccc1I`, -1.84% (inactive); with `CCOC(=O)c1cc(C)n(-c2cccc([N+](=O)[O-])c2)c1-c1ccccc1`, -2.88% (inactive). Turning to `CC(=O)Nc1ccc(C)cc1N=Cc1ccncc1`, the inhibition was -3.13% (inactive). With `Cc1cc(C)nc(N/C=C(\C#N)S(=O)(=O)c2ccc(Cl)cc2)n1` the figure was -13% (inactive); with `c1ccc(-n2cccc2)c(N2CCCCC2)c1`, -11.1% (inactive).

As for `CCOc1ccc(C(N)=O)c(SCC(=O)O)c1`, the inhibition is -4.29% (inactive).

With `Oc1[nH]c2ccc(F)cc2c1N=NC(=S)NC1CC2C=CC1C2` (stereo unspecified), the inhibition was -1.4% (inactive). For the compound `COc1ccccc1NC(=O)c1ccc(C#Cc2ccccc2)o1`, the inhibition was -2.2% (inactive).

`CN(C(=O)Nc1ccc(Cl)cc1)n1cnc2ccccc2c1=O`: the inhibition was -8.6% (inactive).

Take `O=S(=O)(c1ccc(Cl)c(Cl)c1)N1CCc2c([nH]c3ccccc23)C1C(F)(F)F` (stereo unspecified): the inhibition was 0.92% (inactive). Turning to `CCOCCOCCN(CC)c1ccc(N=Nc2c(C#N)cc([N+](=O)[O-])cc2C#N)c(NC(C)=O)c1`, the inhibition is -2.49% (inactive). Under `CCCCc1ccc(S(N)(=O)=O)cc1` stands -0.44% (inactive); under `CCOC(=O)CN1C(=O)/C(=C\c2ccc(C)o2)N=C1c1ccccc1`, 0.42% (inactive); under `CSc1ccc(C(F)(F)F)cc1C(=O)/C=C/N(C)C`, -5.34% (inactive). Under `N#CCSc1ccc2ccccc2c1` stands -1.93% (inactive); under `Cn1c(CN2C(=O)CSc3ccc(C(F)(F)F)cc32)nnc1SCC(=O)c1ccccc1`, -0.94% (inactive); under `O=c1oc2c3ccccc3c3oc(=O)sc3c2s1`, 50.3% (active). Under `O=C(Nc1ccccc1C(=O)NCc1c(F)cccc1Cl)c1ccccc1Cl` stands 2.65% (inactive). For `N/N=c1/nc2sccn2c2ncccc12`, the inhibition is -0.03% (inactive). As for `CCOC(=O)CNC(=O)CCc1cc(OC)c(OC)c(OC)c1`, the inhibition is -5.89% (inactive). With `O=C1C=C(SCC(=O)c2ccccc2)SC(c2ccc(Cl)cc2)C1` (stereo unspecified) the figure was -2.02% (inactive). As to `N#Cc1c(-c2cccs2)oc(-n2cccc2)c1-c1cc(Br)cs1`, the inhibition is 6.38% (inactive). Turning to `Oc1ccc(-n2cncn2)cc1`, the inhibition is -7.43% (inactive).

For `CC(=O)OCc1ccc(COC(C)=O)c(OC(C)=O)c1OC(C)=O`, the inhibition was -11.5% (inactive). For the compound `O=C(CCSc1nc2ccccc2o1)N1CCc2cc([N+](=O)[O-])ccc21`, the inhibition is -4.41% (inactive). Turning to `CSc1sc(C(=O)Nc2cccc(C(F)(F)F)c2)cc1S(=O)(=O)C(C)C`, the inhibition was 0% (inactive). Under `Cc1c(N/N=C(\C#N)c2nc3ccccc3[nH]2)c(=O)n(-c2ccccc2)n1C` stands 3.99% (inactive). `CC(C)(C)NC(=O)N/N=C/c1[nH]ncc1Br`: the inhibition was 20.8% (inactive).

With `Cc1ccc(S(=O)(=O)NNC(=O)c2ccccc2N)cc1`, the inhibition was -4.45% (inactive). With `N#Cc1nc(-c2ccccc2)c(-c2ccccc2)nc1C#N` the figure was 9.3% (inactive); with `Cc1ccc(CC(=O)c2cccnc2)cc1`, 3.89% (inactive).

`NC(=O)c1c(C(F)(F)F)cc(C(F)(F)F)cc1C(F)(F)F`: the inhibition is -6.47% (inactive).

In the case of `N/C(=N\OC(=O)c1cccc(Cl)c1)c1ccc2nonc2c1`, the inhibition is 1.32% (inactive). With `Cc1cc(-c2noc(-c3cccs3)n2)no1` the figure was -6.63% (inactive). Under `CC(C)CCOS(=O)(=O)c1ccc2c(c1)Cc1cc(S(=O)(=O)OCCC(C)C)ccc1-2` stands 4.69% (inactive); under `Cc1c(C)c(C)c(CSC(=N)CC#N)c(C)c1C`, 1.02% (inactive); under `FC(F)(F)c1ccc(Cl)c(NC(=S)NN=C2CCCCCC2)c1`, 0.56% (inactive). Under `O=C(O)CCC(=O)Nc1ccc2c(c1)OCCCO2` stands -5.34% (inactive); under `CS/C(=N\S(=O)(=O)c1ccccc1)NNc1ccccc1`, -1.96% (inactive). Turning to `CS(=O)(=O)c1ccc(C(=O)Nc2cccc(Cl)c2)cc1`, the inhibition was -0.58% (inactive). Regarding `Cc1cc(S(=O)(=O)Oc2ccc(OCc3ccccc3)cc2)c(C)cc1Cl`, the inhibition is 9.02% (inactive). For `O=C(c1ccc(Oc2ccc(Cl)cc2)c([N+](=O)[O-])c1)N1CCCC1`, the inhibition was 0.91% (inactive). Under `C/C(=N\O)C(C)(C)Nc1ccc(C(C)(C)C)cc1` stands 0.91% (inactive). With `O=S(=O)(c1ccc(Cl)s1)N1CCN(c2ccccc2)CC1` the figure was -1.65% (inactive). Under `CC(=O)Nc1ccc(/C(N)=N/O)cc1` stands 1.86% (inactive); under `Cc1onc(-c2ccccc2)c1C(=O)Nc1ccc(/C(C#N)=C/c2ccccn2)cc1`, -8.57% (inactive); under `Nc1c(-c2nnc(SCC(=O)c3ccccc3)o2)cnn1-c1ccccc1`, -5.52% (inactive). For `CCOC(=O)c1ccc2nc(C(F)(F)F)cc(N3CCN(Cc4ccccc4)CC3)c2c1`, the inhibition is 3.69% (inactive). On to `CCOC(=O)Cn1sc2nc(C)cc(C)c2c1=O`, for which the inhibition is -2.32% (inactive). With `CC1(C)CCc2cc(-c3ccnc(SCC(=O)c4ccccc4)n3)ccc2O1` the figure was -13.2% (inactive); with `O=C(NNC(=S)Nc1ccc(S(=O)(=O)N2CCCCC2)cc1)c1ccncc1`, 7.23% (inactive); with `O=C(Oc1ccc(Cl)cc1)c1snnc1-c1ccccc1`, -12.5% (inactive).
